# High-throughput results as filed in PubChem.
# SSB-PriA inh = blocks PriA binding to SSB C-terminal tail; 430,000 tested, 0.6% active; AID 1272365; AlphaScreen SSBct-PriA binding, biotinylated peptide; inhibition, % at 33 µM; in the data active means inhibition mostly above about 37%, no sharp cut-off; inactive means mostly below about 20%;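 further: plate controls were negative control peptide for no effect and reference peptide for full effect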
# VHR inh abs = inhibitors of human VHR1 phosphatase (DUSP3) | P51452 | recombinant VHR phosphatase, pNPP absorbance | inhibition, % at 13.3 µM | 290,000 tested, 0.52% active | AID 1654; in the data active means inhibition above about 50%
# Target sequence (P51452 whole entry, looked up): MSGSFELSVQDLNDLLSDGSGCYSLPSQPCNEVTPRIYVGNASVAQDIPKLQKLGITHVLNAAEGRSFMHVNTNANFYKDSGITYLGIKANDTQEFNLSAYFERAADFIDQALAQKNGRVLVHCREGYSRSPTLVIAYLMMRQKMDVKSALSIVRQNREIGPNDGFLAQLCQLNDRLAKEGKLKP
# ugtP null kill = compounds lethal to S. aureus RN4220 ugtP deletion mutant. OD600 growth, 16 h. growth inhibition, % (test concentration not listed). 330,000 tested, 0.54% active. AID 1259309; in the data active means growth inhibition above about 68%;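 further: plate controls were untreated wells for no effect and antibiotic for full effect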
# CCHF vOTU inh = CCHFV vOTU protease inhibition; inhibition, % at 11.5 µM; 370,000 tested, 0.55% active; Pep-AMC fluorescence; in the data active means inhibition above about 30%; further: 0% = vehicle wells with enzyme and 100% = no enzyme wells
# RN4220 kill = S. aureus RN4220 growth inhibition. 330,000 tested, 0.33% active. AID 1259311. OD600, 16 h. inhibition, % (test concentration not listed); in the data active means inhibition above about 85%;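 further: plate controls were untreated cells for no effect and reference antibiotic for full effect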
# * marks the source's active call; other numbers are inactive results; nt = not tested or not shown; + = active, no number; ! = not confirmed by another sample. Most compounds without a hit are left out; they make up all but 1.5% or so of the library.
SMILES,SSB-PriA inh,VHR inh abs,ugtP null kill,CCHF vOTU inh,RN4220 kill
COc1cccc(CSc2nc(C)c(CC(=O)Nc3cccc(F)c3)c(=O)[nH]2)c1,-3,nt,nt,nt,nt
CCCCCn1c(=O)c(C(=O)Nc2ncccc2C)c(O)c2ccccc21,-10,20,101*,-2,53
O=C(O)CCCC(=O)Nc1ccc(OCc2nc3ccccc3s2)cc1,-7,57*,1,5,5
COc1cccc(Cn2c(=O)oc3ccccc32)c1,-9,53*,1,0,3
Nc1ccccc1Nc1cc(-c2cccc(Cl)c2)nn1-c1ccccc1,58*,33,-11,-6,15
CC1=CC(=O)CC(=O)N1CC(=O)Nc1nc(-c2ccccn2)cs1,84*,nt,nt,nt,nt
O=C(NCC[C@H](O)c1ccsc1)c1ccco1,9,nt,nt,nt,nt
COc1ccc(C(=O)NN=Cc2ccc(OC)c(OS(=O)(=O)c3ccccc3)c2)cc1,-9,nt,-13,nt,-3
Cc1ccc(C(C)C)c(OCCNC(=O)c2ccccc2O)c1,-72,1,24,4,24
Oc1ccc(Cl)cc1Cc1cc(Cl)ccc1O,5,9,86*,18,94*
CC1Cc2cc(C(O)=C3C(=O)C(=O)N(CCN4CCOCC4)C3c3ccc([N+](=O)[O-])cc3)ccc2O1 (stereo not given),-9,nt,nt,nt,nt
c1ccc(-c2c(-c3ccccc3)n(Cc3ccco3)c3ncnc(NCCCn4ccnc4)c23)cc1,52*,11,30,5,18
CC(C)CC(NC(N)=O)C(=O)Nc1ccc(Cl)c(Cl)c1 (stereo not given),5,51*,-5,3,-2
N#CCC(=O)NN=Cc1ccccc1OC/C=C/c1ccccc1,71*,nt,2,nt,36
CCS(=O)(=O)Nc1ccc(C)c(N2CCCC2=O)c1,-5,nt,nt,nt,nt
O=C(NNC(=S)Nc1ccc(Br)cc1)c1ccc(N2CCOCC2)c([N+](=O)[O-])c1,7,-4,21,19,3
O=C(c1c(F)cccc1F)N1CCN(c2cc(-n3cccc3)ncn2)CC1,-3,nt,nt,nt,nt
CCN(CC)CCN1C(=O)/C(=C\c2ccc(Cl)c([N+](=O)[O-])c2)SC1=Nc1ccc(OC)cc1,9,-12,93*,13,-6
C#CCOCCOCCOCCNc1nc(N2CCOCC2)nc(N2CCN(C(=O)C(Cc3cc4ccccc4[nH]3)n3cc(C(N)C(C)CC)nn3)CC2)n1 (stereo not given),nt,nt,-7,nt,-1
COCCN1CCCc2ccc(NC(=O)c3ccc(Br)cc3)cc21,61*,nt,nt,nt,nt
N#Cc1cccc(C(=O)N2CCN(CCn3ccnc3)CC2)c1,-5,nt,nt,nt,nt
CCN(Cc1ccccc1)c1ccc(C=NN2CCOCC2)cc1,47*,nt,4,nt,3
CCN(CC)c1nc2ccccc2n(Cc2cccc(OC)c2)c1=O,-15,-22,91*,5,-6
Cn1cccc1-c1cc(C(=O)NN=Cc2ccccc2Cl)[nH]n1,40*,nt,-8,nt,14
CCOC(=O)CSc1nc2sc(C)c(C)c2c(=O)n1C,-19,4,1,4,7
SMILES,SSB-PriA inh,VHR inh abs,ugtP null kill,CCHF vOTU inh,RN4220 kill
COc1ccccc1NS(=O)(=O)c1ccc(NN=C2CCCCC2)c([N+](=O)[O-])c1,62*,-2,-11,25,-1
Cc1cc(C)n(-c2cc(NC(=O)[C@H]3CC(=O)N(c4cccc(F)c4)C3)ncn2)n1,-8,nt,nt,nt,nt
COc1ccc(NC(=O)/C(=C\c2ccc(F)cc2)NC(=O)c2ccco2)cc1,-10,56*,9,-2,5
COc1cc(-c2nc3ccc4ccccc4c3c3c2CCC3)ccc1O,15,10,101*,4,99*
CC1CN(c2nc(Nc3ccc(F)cc3)c3nccnc3n2)CC(C)O1 (stereo not given),-17,nt,nt,nt,nt
N#C/C(N=Nc1ccccc1O)=N\Nc1ccccc1O,+,nt,nt,23,nt
O=C(Cc1ccc(Cl)cc1)Nc1ccc2c(c1)N(C(=O)c1ccco1)CC2,14,nt,nt,nt,nt
CCC(=O)N1CCN(Cc2nc(-c3ccc(F)cc3)cs2)CC1,-8,nt,nt,nt,nt
Cc1nc2ccc(NC(=O)c3ccc4c(c3)CCCC4)cc2s1,-2,nt,nt,nt,nt
O=C(c1ccc2nsnc2c1)N1C2CCC1CC(S(=O)(=O)c1ccccc1)C2 (stereo not given),74*,nt,nt,nt,nt
O=C(Nc1nc(-c2ccccn2)cs1)C1(c2ccccc2)CCOCC1,-4,nt,nt,nt,nt
COc1ccccc1NS(=O)(=O)c1cccc(C(=O)N/N=C/c2ccc(C)o2)c1,nt,8,nt,3,nt
Cn1nc(-c2cccc(NS(=O)(=O)c3cccnc3)c2)ccc1=O,-8,nt,nt,nt,nt
CC(CNc1nc2c(-c3cccc(C(F)(F)F)c3)nnn2c2ccccc12)c1ccccc1 (stereo not given),1,nt,nt,nt,nt
Nc1ccc(O)c([N+](=O)[O-])c1,0,nt,16,13,4
Cc1cc(NC(=O)CSc2ncc(-c3ccccc3)n2C)no1,-17,nt,nt,nt,nt
O=C(CSc1nccn1-c1ccccc1)N1CCCc2ccccc21,72*,nt,nt,nt,nt
COc1cc(CNc2ccc3[nH]c(=O)[nH]c3c2)ccc1OCc1ccc(F)cc1Cl,16,1,-1,-17,-1
CCc1nc(SCc2csc(C)n2)c2c3c(sc2n1)CCC3,-17,nt,nt,nt,nt
CS(=O)(=O)c1ccc(Nc2nc(C(=O)N3CCCC3)cs2)cc1,2,nt,nt,nt,nt
COc1cc(CCC(=O)N2CCN(c3ccc([N+](=O)[O-])cc3)CC2)cc(OC)c1OC,4,57*,11,0,2
NC(=O)COc1ccc2c(-c3cc4cc(Cl)ccc4oc3=O)cc(=O)oc2c1,-15,nt,nt,nt,nt
COc1ccccc1C(C)Nc1ccc(S(=O)(=O)N2CCN(C)CC2)cc1[N+](=O)[O-] (stereo not given),57*,nt,1,1,0
O=C(Nc1ccc(NC(=O)C2CCCCC2)nc1)c1ccccn1,2,57*,4,6,-3
CCOC(=O)Cc1c(Sc2ccccc2)c2ccccc2n1C,-28,9,95*,12,-9
SMILES,SSB-PriA inh,VHR inh abs,ugtP null kill,CCHF vOTU inh,RN4220 kill
CCC(=O)OCC(=O)Nc1cc(C)c(C)cc1[N+](=O)[O-],11,51*,1,2,2
O=C1CC(c2ccc(OCCCCCOc3ccc(C4CC(=O)NC4=O)cc3)cc2)C(=O)N1 (stereo not given),-9,16,-5,5,3
Oc1ccc(Nc2ccnc3cc(Cl)ccc23)cc1,0,7,nt,6,nt
CCOC(=O)/C(C#N)=C1\Nc2ccccc2N=C1N(CC(C)C)CC(C)C,nt,19,7,-12,-13
CC1(C)CC(NS(=O)(=O)c2ccccc2F)CC(C)(C)N1,-4,nt,nt,nt,nt
Nc1nc(N(Cc2ccccc2)Cc2ccccc2)nc(C(F)(F)F)n1,-1,nt,98*,11,7
CCOc1cc(Cl)c(S(=O)(=O)Nc2ccc3cn[nH]c3c2)cc1Cl,5,nt,nt,nt,nt
